Hit rate of the full screen: of about 350,000 compounds, about 9,900 (2.8%) were called active. Not shown: some 15% with an inconclusive outcome. The list comes from a sample in which actives are over-represented; it also holds similar structures and randomly drawn compounds. Values without a mark were called inactive. Calls come from the whole dose curve; as a rule, active = well fitted activation curve with a large enough effect; inconclusive = small, poorly fitted or top-dose-only effect; inactive = no such curve, though single readings can be large or run the other way.
test: A quantitative high throughput screen for small molecules that induce DNA re-replication in MCF 10a normal breast cells.; note: nearly all actives have a fitted effect of over 50% in size; for activity, positive = re-replication: % of control where 0% means no effect; details: MCF 10A DNA re-replication, Hoechst nuclear intensity, 48 h; series mostly up to 46.1 µM; activity, positive = re-replication: at the top concentration
Potency is the fitted concentration of half-maximal effect.

| SMILES | activity, positive = re-replication | Potency |
| --- | --- | --- |
| O=C(CCn1c(=O)[nH]c2ccccc2c1=O)NCCCN1CCN(c2cccc(Cl)c2)CC1 | 1.02% |  |
| N#CC(Cc1cc2ccccc2n1S(=O)(=O)c1ccccc1)OCc1ccccc1 (configuration not stated) | -1.6% |  |
| CC(=O)Nc1ccc(S(=O)(=O)NCCC(=O)N2CCN(c3ccccc3Cl)CC2)cc1 | 5.38% |  |
| O=C(N/N=C/c1coc2ccccc2c1=O)c1cc2ccccc2o1 | 17.6% |  |
| O=C(CNC(=O)c1ccccc1Br)NNC(=O)c1cccs1 | -1.43% |  |
| COc1ccc(-c2csc(Nc3ccccn3)n2)cc1 | 0.252% |  |
| Cc1ccc(OCCCC(=O)Nc2ccc3c(c2)OCCO3)cc1 | -1.53% |  |
| O=C(OCCOc1ccccc1F)c1cc(S(=O)(=O)N2CCOCC2)ccc1F | -9.85% |  |
| CCOC(=O)C(NC(=O)CC(C)C)(Nc1sc2c(c1C(N)=O)CCCC2)C(F)(F)F (configuration not stated) | -2.86% |  |
| COC(=O)C1=C(C)OC(N)=C(C#N)C1c1cc(OC)ccc1OC (configuration not stated) | -1.47% |  |
| OC1CCCN(c2ncnc3c2nnn3Cc2c(F)cccc2Cl)C1 (configuration not stated) |  | 16.4 µM (active) |
| O=C(N[C@H]1C/C=C\C(c2ccc(F)cc2)N(Cc2ccccc2)C(=O)C1)OCC1c2ccccc2-c2ccccc21 (some centres not stated) | -15% |  |
| COc1ccc(CNc2nnnn2C)cc1 | 0.405% |  |
| O=C(COC(=O)c1ccccn1)NNC(=O)c1ccc(Br)cc1 | 16.2% |  |
| COc1cc(C2CC(=O)Oc3cc(OC)c(OC)c(OC)c32)cc(OC)c1OC (configuration not stated) | 2.66% |  |
| COCCCNC(=O)CC1C[C@H](C(=O)N2CCCCC2)[C@@]2(CCc3ccccc3)c3[nH]c4ccccc4c3CCN2C1=O (some centres not stated) | -12.2% |  |
| O=c1cc(-c2ccccc2)[nH]c2cc(F)ccc12 |  | 1.3 µM (active) |
| O=C(N/N=C/c1cc2c(cc1Br)OCO2)C1COc2ccccc2O1 (configuration not stated) | 4.05% |  |
| Cc1cccc(NC(=O)CSc2nnc(-c3ccco3)o2)c1 | 13.8% |  |
| Cc1ccccc1NC(=O)Cn1c(=O)n(CC2CCCO2)c(=O)c2ccccc21 (configuration not stated) | -2.54% |  |
| O=C(Nc1cccnc1)c1ccc(Cl)c([N+](=O)[O-])c1 |  | 20.6 µM (active) |
| CCc1ccc(CNC(=O)C2CCN(c3nnc(C)c4c(C)n(-c5ccc(C)cc5)nc34)CC2)cc1 |  | 7.31 µM (active) |
| CCCCc1ccc(NS(=O)(=O)c2cccc(C(=O)N3CCCN(C)CC3)c2)cc1 | 23.7% |  |
| O=C(NCCN1CCOCC1)c1ccc2c(c1)N(Cc1ccc(Cl)cc1)CCS2 | -0.362% |  |
| Cc1ccc(S(=O)(=O)N(C)CC(=O)NCC(c2ccc(F)cc2)N2CCOCC2)cc1 (configuration not stated) | -1.57% |  |

| SMILES | activity, positive = re-replication | Potency |
| --- | --- | --- |
| CC[C@]12c3[nH]c4cc(CCC(=O)N(C)C)ccc4c3CCN1C(=O)[C@@H](CC(=O)NCc1ccco1)C[C@@H]2C(=O)N1CCN(C(=O)c2ccco2)CC1 | -30.6% |  |
| CCOC(=O)N1CCN(CCC(=O)Nc2cc(OC)ccc2OC)CC1 | 1.69% |  |
| COC(=O)CN(C(=S)Nc1ccc(Cl)cc1)C1CC(=O)N(c2ccc(OC)cc2)C1=O (configuration not stated) | -2.14% |  |
| O=C(c1ccccc1)c1ccc(OCC(O)CN2CCCC2)cc1 (configuration not stated) | 0.887% |  |
| CCN(CC(=O)Nc1c(F)cccc1F)C(=O)Cc1cccs1 | -4.02% |  |
| Cc1cc(C)c(S(=O)(=O)c2ccccc2)c(OC(=O)c2c(F)cccc2Cl)n1 |  | 16.4 µM (active) |
| CCCN(CC1CC1)C(=S)NC(=O)c1ccccc1Br | -7.62% |  |
| CSc1ccc(/C=N\NC(=O)COc2ccc(Cl)cc2Br)cc1 |  | 13 µM (active) |
| O=C(Nc1c[nH]c(=O)[nH]c1=O)OCc1ccccc1 | -0.888% |  |
| CCn1nc(C)c(/C=N/NC(=O)Cc2ccc(Cl)cc2)c1C | -0.496% |  |
| CCn1c(=O)c(C(=O)NCc2ccc3c(c2)OCO3)c(O)c2ccccc21 | -0.432% |  |
| Cc1csc(NC(=O)c2ccc(C)s2)n1 | 21.9% |  |
| COc1cc(OC)cc(-c2c(C#Cc3ccsc3)c3cc(-c4ccc(SC)cc4)ccc3n2C)c1 | 18.3% |  |
| COc1cc(NC(=O)c2ccccc2NS(=O)(=O)c2ccc(Cl)s2)cc(OC)c1 |  | 14.6 µM (active) |
| COc1ccc(-c2csc3ncnc(N4CCN(S(=O)(=O)c5cccc(F)c5)CC4)c23)cc1 | 12.9% |  |
| Cc1nn(Cc2ccc(Cl)cc2)c(Cl)c1/C=N/NC(=O)CNc1ccccc1F |  | 16.4 µM (active) |
| COc1ccc(-c2c(C#Cc3ccsc3)c3cc(-c4ccc(CN5CCOCC5)cc4)ccc3n2C)cc1 | 0% |  |
| O=C(OC12CC3CC(CC(C3)C1)C2)c1ccc(NCc2cc(O)ccc2O)cc1 | 6.95% |  |
| Cc1ccc(S(=O)(=O)N2CCN(C(=O)CN3C(=O)NC(C)(c4ccc(Cl)cc4)C3=O)CC2)c(C)c1 (configuration not stated) | -1.48% |  |
| COc1ccc(-c2nn(-c3ccccc3)cc2/C=N/Nc2ccccn2)cc1OC |  | 23.1 µM (active) |
| Fc1ccc(N2N=C(c3cccs3)CC2c2ccco2)c(F)c1 (configuration not stated) |  | 7.31 µM (active) |
| O=C(/C=C/c1ccccc1[N+](=O)[O-])OC1CCCCC1=O (configuration not stated) | -9.38% |  |
| COc1ccc(C2=NN(C(=O)c3ccccc3C(=O)O)C(c3ccccc3O)C2)cc1 (configuration not stated) | 5.66% |  |
| O=C(c1ccc(Cl)c(S(=O)(=O)N2CCCCCC2)c1)N1CCN(c2ccc(O)cc2)CC1 | 13.3% |  |
| COc1ccc(/C=N/NC(=O)c2cccc(C(F)(F)F)c2)cc1 | -0.279% |  |

| SMILES | activity, positive = re-replication | Potency |
| --- | --- | --- |
| CCCn1c(C(C)Nc2nc(-c3ccc(C)cc3)cs2)nc2cc(Cl)c(N3CCCCC3)cc21 (configuration not stated) | -30.3% |  |
| O=C(CN1C(=O)NC2(CCCCCCC2)C1=O)NCc1ccc(F)cc1 | 15.7% |  |
| COCCNC(=O)COc1ccc(N(C)S(=O)(=O)c2ccc3ccccc3c2)cc1 | 23.3% |  |
| Fc1ccccc1-c1cc2cc3c(cc2cn1)OCO3 | 20.3% |  |
| Cc1ccc(S(=O)(=O)Oc2ccc(/C=N/NC(=O)c3ccncc3)cc2)cc1 | 11% |  |
| COc1cc2ccccc2cc1C(=O)N(CCN(C)C)c1nc2c(F)cccc2s1 | 9.27% |  |
| CC(Nc1ccc([N+](=O)[O-])cc1[N+](=O)[O-])c1ccccc1 (configuration not stated) | 24.8% |  |
| COc1cc(/C=N/NC(=O)c2cc(-c3ccccc3C)nc3ccccc23)cc(OC)c1O | -1.21% |  |
| Cc1nc(SCc2ccc(F)cc2)c([N+](=O)[O-])[nH]1 | 2.7% |  |
| Cn1c(=O)c2c(nc(SCC(=O)Nc3ccccc3N3CCCCC3)n2C)n(C)c1=O | 2.92% |  |
| COc1ccc(C)cc1Nc1nc(-c2c(C)[nH]c3ccccc23)cs1 |  | 18.4 µM (active) |
| O=C(O)CCn1cc(/C=C/C(=O)c2ccc(Cl)cc2)c(-c2cccc(Br)c2)n1 |  | 4.11 µM (active) |
| O=C(OCc1ccc(Br)cc1)c1cccc(-c2nnc(-c3ccccc3)o2)c1 | 4% |  |
| COc1ccc(Cc2nnc(N/N=C/c3ccccc3O)[nH]c2=O)cc1OC |  | 10.3 µM (active) |
| CCCCC[C@@H]1C=C(C(=O)O)[C@H](c2ccc(C#N)cc2)N1S(=O)(=O)c1ccc(C)cc1 | -1.83% |  |
| CCCCNCCS(=O)(=O)NCc1ccccc1 | 6.56% |  |
| CCCn1nc(NS(=O)(=O)c2ccccc2)c2cc3cc(C)ccc3nc21 | 0.575% |  |
| O=C1OC(Oc2ccc(Br)cc2)(c2ccccc2)c2ccccc21 (configuration not stated) |  | 11.6 µM (active) |
| COc1ccccc1C(=O)Nn1c(-c2cccs2)nc2ccccc2c1=O | 9.96% |  |
| COC(=O)COc1cccc2c(=O)n(CC(=O)NCc3ccccc3)ccc12 |  | 2.59 µM (active) |
| CCn1nc(C(=O)Nc2ccc(N3CCOCC3)cc2)c2ccccc2c1=O | 3.71% |  |
| CCN1C[C@@H]2[C@@H]3C(=O)N(Cc4ccccc4)C(=O)[C@@H]3[C@](Cc3ccccc3)(C(=O)OC)N2C1=NC1CCCCC1 | -4.94% |  |
| C=C1CCC(N(O)c2cc(C)on2)C(=C)CCC2C1CC2(C)C (configuration not stated) | 12.3% |  |
| O=C(CCc1ccccc1Cl)Nc1ccc(S(=O)(=O)Nc2nccs2)cc1 | -2.12% |  |
| CCc1c(C)sc(NC(=O)/C=C/c2ccc3c(c2)OCO3)c1C(=O)OC |  | 5.8 µM (active) |

| SMILES | activity, positive = re-replication | Potency |
| --- | --- | --- |
| COc1ccc2c(c1)C(SCC(=O)NCc1ccccc1)CC(C)(C)O2 (configuration not stated) | -3.92% |  |
| O=C(Cc1cccc2ccccc12)NCCC1=CCCCC1 | -2.42% |  |
| COc1cc(OC)c(N2CC(C(=O)Nc3cc(Cl)ccc3N3CCOCC3)CC2=O)cc1Cl (configuration not stated) |  | 18.4 µM (active) |
| CCCN(CC(=O)Nc1ccccc1C)C(=O)c1ccc(OCC(=O)N2CCOCC2)c(OCC)c1 | 0.566% |  |
| Cn1cc(CCC(=O)NCc2ccc3c(c2)OCO3)c2ccccc21 | -6.37% |  |
| O=C(Cn1cnc2c(OCc3ccccc3)ncnc21)NCc1nc2ccccc2[nH]1 | -16.2% |  |
| O=C1COc2ccc(C(=O)COC(=O)CCOc3ccccc3)cc2N1 | 1.68% |  |
| NC(=O)c1ncn([C@@H]2O[C@H](CN=C3NS(=O)(=O)c4ccccc43)[C@@H](O)[C@H]2O)n1 | -6.43% |  |
| CC(NC(=O)c1ccc(S(=O)(=O)Nc2ccccc2)cc1)c1ccc(S(N)(=O)=O)cc1 (configuration not stated) | 3.04% |  |
| CC(C)CCN1CCN=C1N(C)C | -20.8% |  |
| C=CC[C@@H](CC(=O)NCCO)C(=O)N[C@H](C)COC(=O)[C@@H](CC=C)CC(=O)OC(C)(C)C | -32.4% |  |
| COc1cc(/C=N/NC(=O)Cc2ccccc2)cc(OC)c1OC | 4.38% |  |
| CC(=O)Oc1ccc(N(C(C)=O)S(=O)(=O)c2ccc3ccccc3c2)cc1Br |  | 13 µM (active) |
| CCC1(C)Cc2c(sc3nc(SC)nc(N)c23)CO1 (configuration not stated) | -0.174% |  |
| CSCCC(NC(=O)COc1ccccc1)C(=O)N(C)CC(=O)Nc1ccc(C)cc1 (configuration not stated) | 1.63% |  |
| N=C1C(c2nc3ccccc3s2)=C(O)CN1NC(=O)c1ccc([N+](=O)[O-])cc1 |  | 3.66 µM (active) |
| Cc1ccc(C(=O)NNC(=O)CSc2nnc3ccccn23)cc1 | 5.99% |  |
| O=[N+]([O-])c1ccc(N=NNc2ccc([N+](=O)[O-])cc2)cc1 | 4.43% |  |
| CCS(=O)(=O)c1cc([N+](=O)[O-])c(Sc2ccccc2N)s1 | -2.15% |  |
| CC(=O)c1sc(NC(=O)CCN2C(=O)C3CC=CCC3C2=O)nc1-c1ccccc1 (configuration not stated) | -0.493% |  |
| O=S(=O)(NCCc1ccccn1)c1cc(Cl)cc(Cl)c1O | 12.3% |  |
| COc1ccc(CNC(=O)COC(=O)C2=Cc3ccccc3OC2)cc1 |  | 18.4 µM (active) |

Source: PubChem BioAssay AID624296 (National Center for Advancing Translational Sciences (NCATS), 2012)
